Laboratory results published in PubChem BioAssay AID1159580 (chemical genetic matrix, 2015).
The campaign covered roughly 5,500 compounds. About 2,000 (36%) were called active. Another 18% or so got no clear call; they are omitted. Cut-off read from the data, not from the text of the source: active = normalized growth mostly below about 0.91 (no sharp cut-off); inconclusive = no clear call, values can overlap the other calls; inactive = mostly above about 0.92. This is one part of the list.

Test: chemical genetic growth profiling, strain panel (AID 1159580);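 note: tested at 20 µM; growth read once vehicle control cultures reached saturation at 30 °C; 1 = growth at the plate median or of vehicle wells; lower values mean less growth of the strain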
Conditions: S. cerevisiae deletion strains, growth OD

Measured: normalized growth

CC1(C)CCC[C@@]2(C)C1[C@@H](O)C[C@]1(C)C2CC[C@@H]2[C@@]3(C)CC[C@H](C(C)(C)O)[C@@H]3CC[C@@]21C (some centres not stated)
inactive: locus YAL013W, strain DEP1, hits give low values 0.998 | locus YBR021W, strain FUR4, hits give low values 1.07 | locus YBR229C, strain ROT2, hits give low values 1 | locus YCL029C, strain bik1, hits give low values 0.971 | locus YDL035C, strain GPR1, hits give low values 1.01 | locus YDL074C, strain BRE1, hits give low values 1.02 | locus YDL101C, strain DUN1, hits give low values 1 | locus YDL185W, strain tfp1, hits give low values 0.943 | locus YDL192W, strain arf1, hits give low values 0.993 | locus YDR101C, strain arx1, hits give low values 1.01 | locus YDR150W, strain NUM1, hits give low values 0.992 | locus YDR162C, strain NBP2, hits give low values 1.04 | locus YDR318W, strain mcm21, hits give low values 1 | locus YDR388W, hits give low values 0.986 | locus YDR502C, strain sam2, hits give low values 0.989 | locus YEL061C, strain CIN8, hits give low values 1 | locus YER110C, hits give low values 0.977 | locus YER155C, strain BEM2, hits give low values 1.01 | locus YER167W, strain BCK2, hits give low values 0.997 | locus YGL078C, strain dbp3, hits give low values 1 | locus YGL086W, strain mad1, hits give low values 1.05 | locus YGL248W, strain PDE1, hits give low values 1 | locus YGR135W, strain pre9, hits give low values 0.993 | locus YGR252W, strain gcn5, hits give low values 1.06 | locus YHR030C, strain SLT2, hits give low values 0.992 | locus YHR079C, strain IRE1 (second series), hits give low values 1.01 | locus YHR094C, strain hxt1, hits give low values 0.981 | locus YHR129C, strain ARP1, hits give low values 0.997 | locus YHR200W, strain rpn10, hits give low values 0.984 | locus YIL066C, strain RNR3, hits give low values 1.03 | locus YIL073C, strain SPO22, hits give low values 0.941 | locus YIL125W, strain kgd1, hits give low values 0.972 | locus YIR030C, strain dcg1, hits give low values 0.996 | locus YJL095W, strain BCK1, hits give low values 1.02 | locus YJL134W, strain LCB3, hits give low values 0.991 | locus YJL168C, strain set2, hits give low values 1.01 | locus YJL187C, strain SWE1 (second series), hits give low values 1 | locus YJR043C, strain POL32, hits give low values 1.03 | locus YKL009W, strain mrt4, hits give low values 1.05 | locus YKL068W, hits give low values 0.98 | locus YKL085W, strain MDH1 (second series), hits give low values 1.04 | locus YKL085W, strain MDH1, hits give low values 1.04 | locus YKL190W, strain CNB1, hits give low values 0.997 | locus YKR001C, strain vps1, hits give low values 1.03 | locus YLR039C, strain RIC1, hits give low values 1.05 | locus YLR058C, strain SHM2, hits give low values 0.996 | locus YLR102C, strain apc9, hits give low values 0.995 | locus YLR262C, strain YPT6, hits give low values 1.04 | locus YLR268W, strain sec22, hits give low values 0.986 | locus YLR330W, strain CHS5, hits give low values 0.983 | locus YLR342W, strain FKS1 (second series), hits give low values 1.01 | locus YLR371W, strain rom2, hits give low values 0.984 | locus YLR418C, strain cdc73, hits give low values 1.06 | locus YML016C, strain PPZ1, hits give low values 0.995 | locus YML032C, strain rad52, hits give low values 0.983 | locus YML124C, strain tub3, hits give low values 1.01 | locus YMR078C, strain ctf18, hits give low values 1.01 | locus YMR223W, strain ubp8, hits give low values 0.998 | locus YMR263W, strain SAP30, hits give low values 1 | locus YMR307W, strain GAS1, hits give low values 1.12 | locus YNL067W, strain RPL9B, hits give low values 1.02 | locus YNL153C, strain GIM3, hits give low values 1.02 | locus YNL233W, strain BNI4, hits give low values 1.03 | locus YNL250W, strain rad50, hits give low values 0.982 | locus YNL271C, strain bni1, hits give low values 0.997 | locus YNL298W, strain CLA4, hits give low values 0.975 | locus YNL307C, strain MCK1, hits give low values 0.996 | locus YNL322C, strain KRE1, hits give low values 1 | locus YNR052C, strain pop2, hits give low values 0.994 | locus YOL012C, strain htz1 1.13 | locus YOL147C, strain pex11, hits give low values 0.993 | locus YOR061W, strain CKA2, hits give low values 0.999 | locus YOR069W, strain VPS5, hits give low values 0.993 | locus YOR136W, strain idh2, hits give low values 0.988 | locus YOR144C, strain elg1, hits give low values 0.997 | locus YOR184W, strain ser1, hits give low values 1.01 | locus YOR316C, strain cot1, hits give low values 0.985 | locus YPR119W, strain clb2, hits give low values 1 | locus YPR141C, strain kar3, hits give low values 0.982 | locus YPR163C, strain tif3, hits give low values 0.99 | locus YPR167C, strain met16, hits give low values 0.989 | strain wtn01, hits give low values 0.986
